We go through 40 compounds from PubChem BioAssay (NCATS).

A number with no mark means an inactive call. Results filed as inconclusive are left out. Activity calls are given as the source filed them. Unless noted, calls come from the whole dose curve; as a rule, active = well fitted curve in either direction with a large enough effect (not every such curve was filed as active); inconclusive = small, poorly fitted or top-dose-only effect, or another doubt; inactive = flat fitted curve, though single readings scatter.

Chain of Glucocorticoid receptor (Homo sapiens) (P04150 whole entry, looked up): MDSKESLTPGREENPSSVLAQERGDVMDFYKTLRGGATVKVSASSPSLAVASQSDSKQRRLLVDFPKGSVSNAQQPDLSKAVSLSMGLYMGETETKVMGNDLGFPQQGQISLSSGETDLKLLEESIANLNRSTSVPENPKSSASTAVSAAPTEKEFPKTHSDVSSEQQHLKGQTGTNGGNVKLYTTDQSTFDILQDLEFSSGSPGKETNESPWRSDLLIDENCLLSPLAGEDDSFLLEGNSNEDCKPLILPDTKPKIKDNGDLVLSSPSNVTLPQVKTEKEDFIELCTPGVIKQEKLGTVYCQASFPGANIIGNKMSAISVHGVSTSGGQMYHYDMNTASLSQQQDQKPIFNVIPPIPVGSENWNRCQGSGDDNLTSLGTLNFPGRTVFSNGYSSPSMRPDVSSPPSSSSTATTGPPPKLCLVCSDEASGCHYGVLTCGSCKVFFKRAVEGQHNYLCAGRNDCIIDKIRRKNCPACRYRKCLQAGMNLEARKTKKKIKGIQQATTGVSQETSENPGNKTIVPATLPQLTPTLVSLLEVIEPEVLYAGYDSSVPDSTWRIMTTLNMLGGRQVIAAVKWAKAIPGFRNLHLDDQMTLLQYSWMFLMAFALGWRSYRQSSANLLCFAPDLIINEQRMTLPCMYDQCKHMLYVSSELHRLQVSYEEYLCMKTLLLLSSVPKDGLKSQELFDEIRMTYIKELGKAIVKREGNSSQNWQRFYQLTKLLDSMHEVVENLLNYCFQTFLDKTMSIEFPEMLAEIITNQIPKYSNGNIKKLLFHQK

System in one test: not listed separately
Kind of test: Stat Signaling Pathway (AID 446).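 Note: ME-180 cervical cancer cells given 40 pM IL-6 alongside compound; SIE-controlled beta-lactamase reporter measured as 460/530 nm FRET emission ratio; % is set by controls: 0 for no effect and ±100 for the full control effect.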 The note with it: ME-180 (cervical carcinoma) SIE beta-lactamase reporter, IL-6 stimulated, 5 h; at 17.2 µM (top of the series) unless noted. The method in brief:
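FRET read-out (405 nm excitation, 460/530 nm emission) of a beta-lactamase reporter under a STAT-inducible element in ME-180 cervical carcinoma cells. Cells with compound receive 40 pM IL-6 for 5 h. Values are normalised to AC90 stimulation and AC90 JAK-inhibitor controls.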
As for `Cc1ccc(-n2ncc3c(NCc4ccc5c(c4)OCO5)ncnc32)c(C)c1`, the activity, negative = inhibition was -19.8%. As for `CN1CCc2c(C#N)c(N3CCCCC3)nc(NCc3ccccc3)c2C1`, the activity, negative = inhibition was -16.2%. For `O=S(=O)(N[C@@H]1C[C@H]2CC[C@@H]1C2)c1cccs1`, the activity, negative = inhibition was -0.621%. `CN(C)C/C(Cl)=C(\Cl)c1ccccc1`: the activity, negative = inhibition is -22.6%. Take `CC1(C(=O)O)CCC(C(=O)NC2CCCCCC2)C1(C)C` (stereo not given): the activity, negative = inhibition was 10.5%.

Consider `COC(=O)c1ccccc1NC(=O)CSc1nnc(-c2ccncc2)o1`, for which the activity, negative = inhibition is 0.0286%.

As for `CCC[C@@H]1C[C@@H](C(=O)N[C@H]([C@@H](C)O)[C@H]2O[C@H](SC)[C@H](O)[C@@H](O)C2O)N(C)C1` (stereo not given in full), the activity, negative = inhibition is -0.0835%. For the compound `CCCOc1ccc(N2C(=O)C3ON(c4ccccc4)C(c4ccc(O)c(OC)c4)C3C2=O)cc1` (stereo not given), the activity, negative = inhibition is -20%.

On to `CC1(C)CC(=O)C(C=NCC(O)c2ccccc2)=C(O)C1` (stereo not given), for which the activity, negative = inhibition is 8.79%. For `CCOc1ccc(C2C(C#N)=C(N)Oc3cc(C)n(CCN4CCOCC4)c(=O)c32)cc1OCC` (stereo not given), the activity, negative = inhibition was 0.201%.

Take `C=CCOC(=O)C1=C(C)NC(SCC(=O)N(CC)CC)=C(C#N)C1c1ccccc1` (stereo not given): the activity, negative = inhibition is -2.74%. `Cc1cccc(Nc2ncnc3ccccc23)c1`: the activity, negative = inhibition is -0.134%.

In the case of `N#Cc1c(N2CCCCC2)nc(N2CCCCC2)c2c1CCN(Cc1ccccc1)C2`, the activity, negative = inhibition is 17.8%. With `Cc1cc(=O)[nH]c(SCC(=O)c2ccccc2)c1C#N`, the activity, negative = inhibition is -5.21%.

Consider `CC12CCC(C(=O)NCCCN3CCOCC3)(OC1=O)C2(C)C` (stereo not given), for which the activity, negative = inhibition is 3.88%.

Consider `CCOC(=O)N1CCN(c2ncnc3c2cnn3-c2ccc(OC)cc2)CC1`, for which the activity, negative = inhibition was -2.17%.

A further test has as its target Glucocorticoid receptor (Homo sapiens) (UniProt P04150). Kind of test: GR-GFP Redistribution (AID 450;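 active = compounds whose dose series gives a full or clear partial fitted curve of increased nuclear translocation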; note: potency is the fitted concentration of half-maximal effect). The note with it: U2OS GR-GFP nuclear translocation, laser cytometry, 2 h; series mostly up to 20.6 µM; translocation activation: at the top concentration.
Turning to `Cc1ccc(-n2ncc3c(NCc4ccc5c(c4)OCO5)ncnc32)c(C)c1`, the Potency was greater than 20.6 µM. `CN1CCc2c(C#N)c(N3CCCCC3)nc(NCc3ccccc3)c2C1`: the Potency was greater than 20.6 µM. Still for that read-out and setting: the result for `O=S(=O)(N[C@@H]1C[C@H]2CC[C@@H]1C2)c1cccs1` reads greater than 20.6 µM; that for `CN(C)C/C(Cl)=C(\Cl)c1ccccc1`, greater than 20.6 µM. On the same count and under the same terms, the result for `CC1(C(=O)O)CCC(C(=O)NC2CCCCCC2)C1(C)C` (stereo not given) reads greater than 20.6 µM; that for `COC(=O)c1ccccc1NC(=O)CSc1nnc(-c2ccncc2)o1`, greater than 20.6 µM.

Regarding `CCC[C@@H]1C[C@@H](C(=O)N[C@H]([C@@H](C)O)[C@H]2O[C@H](SC)[C@H](O)[C@@H](O)C2O)N(C)C1` (stereo not given in full), the Potency is greater than 20.6 µM. The same measure, in the same setting: the result for `CCCOc1ccc(N2C(=O)C3ON(c4ccccc4)C(c4ccc(O)c(OC)c4)C3C2=O)cc1` (stereo not given) reads greater than 20.6 µM; that for `CC1(C)CC(=O)C(C=NCC(O)c2ccccc2)=C(O)C1` (stereo not given), greater than 20.6 µM. Same read-out and setting: the result for `CCOc1ccc(C2C(C#N)=C(N)Oc3cc(C)n(CCN4CCOCC4)c(=O)c32)cc1OCC` (stereo not given) reads greater than 20.6 µM; that for `C=CCOC(=O)C1=C(C)NC(SCC(=O)N(CC)CC)=C(C#N)C1c1ccccc1` (stereo not given), greater than 20.6 µM; that for `Cc1cccc(Nc2ncnc3ccccc23)c1`, greater than 20.6 µM.

As for `N#Cc1c(N2CCCCC2)nc(N2CCCCC2)c2c1CCN(Cc1ccccc1)C2`, the Potency is greater than 20.6 µM. With `Cc1cc(=O)[nH]c(SCC(=O)c2ccccc2)c1C#N`, the Potency was greater than 20.6 µM. For the compound `CC12CCC(C(=O)NCCCN3CCOCC3)(OC1=O)C2(C)C` (stereo not given), the Potency was greater than 20.6 µM. Take `CCOC(=O)N1CCN(c2ncnc3c2cnn3-c2ccc(OC)cc2)CC1`: the Potency was greater than 20.6 µM.

In a further test the target is Mitogen-activated protein kinase 10 (Mus musculus) (UniProt Q61831). Kind of test: JNK3 AlphaScreen Assay (AID 530).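 For activity change, negative = inhibition: signal reports phosphorylation of biotinylated GST-cJun 1-79 at Ser73 with 10 µM ATP; % is set by controls: 0 for no effect and ±100 for the full control effect.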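 Note: kinase came from lysate of stimulated human HepG2 cells.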 Note: potency is the fitted concentration of half-maximal effect. The note with it: JNK3 lysate, c-Jun phosphorylation; series mostly up to 57.1 µM; activity change, negative = inhibition: at the top concentration. The method in brief:
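Activity was read by AlphaScreen after JNK3-containing HepG2 lysate (cytokine pre-activated) phosphorylated biotinylated GST-cJun with 10 uM ATP at room temperature. Phospho-Ser73 cJun antibody with Protein-A acceptor beads provided detection.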
A general note: In Alpha technology, singlet oxygen from a donor bead excites a nearby acceptor bead.
`O=C(OCC(COC(=O)c1ccccc1)(COC(=O)c1ccccc1)COC(=O)c1ccccc1)c1ccccc1`: the “activity change, negative = inhibition” value is 28.9%.

As to `COc1cc2c(c(OC)c1OC)-c1ccc(OC)c(=O)cc1[C@H](NC(C)=O)CC2`, the Potency result was “inactive”. Regarding `ClC1=C(Cl)C(Cl)(Cl)C(Cl)=C1Cl`, the “activity change, negative = inhibition” value was 22.7%. For `CC(=O)Nc1ccc(C(=O)CCl)cc1`, the “activity change, negative = inhibition” value is 6.07%. For `CC/C(=C(\c1ccccc1)c1ccc(OCCN(C)C)cc1)c1ccc(O)cc1`, the “activity change, negative = inhibition” value is 17.1%. Regarding `c1ccc2c(c1)-c1cccc3c1c-2cc1ccccc13`, the Potency is 2.51 µM [activator] (active).

In the case of `Cc1cc(O)c(C(C)(C)C)cc1Sc1cc(C(C)(C)C)c(O)cc1C`, the “activity change, negative = inhibition” value was 3.9%. On the same count and under the same terms, the result for `CNc1ccc(O)cc1` reads -12.1%; that for `C=CC(=O)OCCOCCOC(=O)C=C`, 19.9%. For `C/C=C1\C(=O)C[C@H]2[C@@H]3CCC4=CC(=O)CC[C@]4(C)[C@H]3CC[C@]12C`, the “activity change, negative = inhibition” value was -3.55%.

Consider `O=C1OC(O)C(C(Cl)Cl)=C1Cl` (stereo not given), for which the “activity change, negative = inhibition” value is 10.9%. Take `Cc1ccc(S(=O)(=O)Oc2ccc(N=Nc3ccc(-c4ccc(N=Nc5c(O)ccc6cc(S(=O)(=O)O)cc(S(=O)(=O)O)c56)c(C)c4)cc3C)cc2)cc1`: the Potency is 0.2 µM (active).

System in another test: not listed separately
Kind of test: Cell Viability - N2a (AID 540; active = well fitted cell-killing curve with a large enough effect;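 note: cells exposed to compound for 40 h at 37 °C; nearly all actives have a fitted effect of over 45% in size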; note: potency is the fitted concentration of half-maximal effect;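 for activity change, negative = cytotoxicity: plate controls were DMSO alone for no effect and tamoxifen control for full effect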). The note with it: N2a mouse neuroblastoma cell viability; activity change, negative = cytotoxicity: at 92.2 µM (top of the series). The method in brief: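 Cytotoxicity was scored as loss of cellular ATP in N2a cells, a mouse neuroblastoma line. Compounds are applied in a qHTS concentration series for 40 hr at 37 °C.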
As to `c1cc(OCC2CO2)cc(OCC2CO2)c1` (stereo not given), the Potency is 31.6 µM (active). On to `Cc1cc(Nc2ccc(O)cc2)ccc1N`, for which the activity change, negative = cytotoxicity was -119% (active).

As to `CN(C)c1ccc(C2(c3ccc(N(C)C)cc3)OC(=O)c3cc(N(C)C)ccc32)cc1`, the “activity change, negative = cytotoxicity” value was -19.9%.

As for `CO[C@H]1/C=C/O[C@@]2(C)Oc3c(C)c(O)c4c(O)c(c5c(c4c3C2=O)NC2(CCN(CC(C)C)CC2)N=5)=NC(=O)/C(C)=C\C=C\[C@H](C)[C@H](O)[C@@H](C)[C@@H](O)[C@@H](C)[C@H](OC(C)=O)[C@@H]1C`, the “activity change, negative = cytotoxicity” value was -15.7%.

As for `O=C(OCC(COC(=O)c1ccccc1)(COC(=O)c1ccccc1)COC(=O)c1ccccc1)c1ccccc1`, the “activity change, negative = cytotoxicity” value was -4.51%. For `CC(=O)Nc1ccc(C(=O)CCl)cc1`, the Potency was 25.1 µM (active).

Turning to `CC/C(=C(\c1ccccc1)c1ccc(OCCN(C)C)cc1)c1ccc(O)cc1`, the Potency was 31.6 µM (active). For `Nc1ccc2cc3ccccc3cc2c1`, the “activity change, negative = cytotoxicity” value is 5.41%. On to `c1ccc2c(c1)-c1cccc3c1c-2cc1ccccc13`, for which the “activity change, negative = cytotoxicity” value was -13.6%. As for `O=C=Nc1ccc(Cc2ccc(N=C=O)cc2)cc1`, the “activity change, negative = cytotoxicity” value is 2.06%. Regarding `O=[N+]([O-])c1cc([N+](=O)[O-])c2ccc(S(=O)(=O)O)cc2c1O`, the “activity change, negative = cytotoxicity” value was 17.9%.

Take `Cc1cc(O)c(C(C)(C)C)cc1Sc1cc(C(C)(C)C)c(O)cc1C`: the Potency was 12.6 µM (active). Consider `CCC(C)Nc1ccc(NC(C)CC)cc1` (stereo not given), for which the Potency is 15.8 µM (active).

Turning to `CNc1ccc(O)cc1`, the Potency was 31.6 µM (active). For the compound `C=CC(=O)OCCOCCOC(=O)C=C`, the activity change, negative = cytotoxicity is -114% (active).

As for `O=C1OC2(c3cc(Br)c(O)c(Br)c3Oc3c2cc(Br)c(O)c3Br)c2c(Cl)c(Cl)c(Cl)c(Cl)c21`, the Potency is 3.98 µM (active). Take `Oc1ccc2cc(SSc3ccc4cc(O)ccc4c3)ccc2c1`: the activity change, negative = cytotoxicity was -111% (active). For the compound `c1ccc2c(c1)ccc1cc3c(ccc4ccccc43)cc12`, the “activity change, negative = cytotoxicity” value is -11.5%. Still for that read-out and setting: in the case of `C/C=C1\C(=O)C[C@H]2[C@@H]3CCC4=CC(=O)CC[C@]4(C)[C@H]3CC[C@]12C` it was -114% (active); in that of `C=C(C)c1ccccc1`, -0.982%; in that of `O=C1OC(O)C(C(Cl)Cl)=C1Cl` (stereo not given), -101% (active).
